For 20 compounds, Potency and outcome results are on record in PubChem BioAssay (Tox21).

Where “and” joins values, the source holds several entries; their conditions need not be identical. Equal entries are not always repeated. Results filed as inconclusive are left out. The source holds several records for some structures; these can differ, active in one and inactive in another. Calls of active or inactive are those of the source. Unless noted, calls follow the shape of the dose curve; as a rule, active = well fitted curve in the direction sought with a large enough effect in the repeat runs; inconclusive = weak or mixed curves; inactive = no such curve, though single readings can be large; an effect the other way counts as inactive or inconclusive.

Assay [1] is described as follows: qHTS assay for small molecule agonists of the p53 signaling pathway (AID 651631; calls by dose curve; also: nearly all actives have a fitted effect of over 15% in size). Put shortly:
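HCT-116 cells carrying a beta-lactamase reporter under p53 response elements were dosed with compound for 16 h at 37 °C. LiveBLAzer B/G FRET substrate was then added for 2 h at room temperature, and fluorescence intensity was read to detect pathway agonism.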
Background: qHTS replaces the single test concentration by a dilution series.

A short description of assay [2]: qHTS assay for small molecule agonists of the p53 signaling pathway - cell viability (AID 651633; calls by dose curve; also: nearly all actives have a fitted effect of over 30% in size; also: potency is read from the fitted curve at half-maximal effect). Summed up: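 p53RE-bla cells, seeded at 4,000 per well and rested 5 h at 37 C/5% CO2, received compounds in DMSO for 16 h at 37 C. CellTiter-Glo was then added, and luminescence was read after 30 min at room temperature to gauge cytotoxicity.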
Assay [3] is described as follows: qHTS assay for small molecules that induce genotoxicity in human embryonic kidney cells expressing luciferase-tagged ATAD5 - cell viability (AID 651634; calls by dose curve; also: nearly all actives have a fitted effect of over 25% in size; also: potency is read from the fitted curve at half-maximal effect). Summed up:
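HEK293T ATAD5-luc cells, 2,000/well; compound 15.5 hr, 37C/5% CO2; CellTiter-Fluor 30 min, 37C; fluorescence read.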

Assay [4] can be described thus: qHTS assay for small molecule disruptors of the mitochondrial membrane potential - cell viability (AID 720634; calls by dose curve; also: nearly all actives have a fitted effect of over 20% in size; also: potency is read from the fitted curve at half-maximal effect). Summed up:
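Luminescence from CellTiter-Glo (ATP content) gave viability in HepG2 cells, read in the same wells as the MMP dye assay after 1 hr compound exposure at 37 C.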

Assay [5] can be described thus: qHTS assay for small molecule disruptors of the mitochondrial membrane potential (AID 720635). Also: potency is read from the fitted curve at half-maximal effect. Put shortly: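 HepG2 cells (2,000/well) attached overnight at 37C, then took compound for 1 hr at 37C, 5% CO2. Mito-MPS dye was added for 30 min; fluorescence was read at 490/535 nm (monomers) and 540/590 nm (aggregates).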
A short description of assay [6]: qHTS assay to test for compound auto fluorescence at 590 nm (red) in HepG2 cells (AID 720674). Put shortly:
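Rose Bengal sodium served as the red fluorophore standard. HepG2 monolayers (overnight attachment, MEM with 10% FBS) were exposed to test compounds for 1 hr at 37 C and read at Ex 540/Em 590 nm.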

Assay [7] is described as follows: qHTS assay to test for compound auto fluorescence at 535 nm (green) in HepG2 cells (AID 720675).
Assay [8] in a line: qHTS assay to test for compound auto fluorescence at 460 nm (blue) in HEK293 cells (AID 720678). Put shortly: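 Blue-channel (Ex/Em 405/460 nm) intensity measured in HEK293 cultures after overnight compound exposure at 37C; signal expressed relative to triamterene. Cells plated 2,000 per well in 10% dialyzed FBS medium and allowed 4-5 hr to attach.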
Assay [9] is described as follows: qHTS assay to test for compound auto fluorescence at 590 nm (red) in HEK293 cells (AID 720679). Put shortly:
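Red-channel autofluorescence (Ex/Em 540/590 nm; Rose Bengal sodium reference) was measured after overnight 37C, 5% CO2 exposure of attached HEK293 cells, 2,000 per well in medium with 10% dialyzed FBS.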

Assay [10] can be described thus: qHTS assay for small molecules that induce genotoxicity in human embryonic kidney cells expressing luciferase-tagged ATAD5 (AID 651632). Also: nearly all actives have a fitted effect of over 15% in size. Put shortly:
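Luminescence read-out: after 16 hr compound exposure at 37C, ATAD5-luciferase HEK293T cells received Amplite, 30 min RT, then CCD imaging. A rise in signal marks genotoxic stress.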

On to `O=C(O)c1ccc([N+](=O)[O-])cc1`, for which the Potency result in assay [1], in [2], in assay [3], in assay [4], in assay [5] and in assay [8] was “inactive” each time. Further, the outcome in assay [6], in [7] and in [9] was inactive.

Take `CC(C)n1c(/C=C/[C@@H](O)C[C@@H](O)CC(=O)O)c(-c2ccc(F)cc2)c2ccccc21`: the Potency result in assay [2], in [4] and in assay [8] was “inactive” each time. In assay [5], the Potency is 26.6 µM (active). In addition, the outcome in assay [6] and in assay [7] was inactive.

For `CCCCCCCCCCC=CC1CC(=O)OC1=O` (stereo not given), the Potency in assay [2] is 61.4 µM (active) and inactive; in assay [5], 68.9 µM (active). For the same compound, the Potency result in assay [3], in assay [4] and in [8] was “inactive” in each case. In addition, the result in [6], in assay [7] and in assay [9] was inactive.

Regarding `NC(=O)NNc1ccccc1`, the Potency result in [1], in assay [2], in [3], in assay [4], in [5] and in [8] was “inactive” each time. Moreover, the result in assay [6], in assay [7] and in assay [9] was inactive.

In the case of `O=[N+]([O-])c1cc(N(CCO)CCO)ccc1NCCO`, the Potency entry in assay [1], in assay [2], in assay [4] and in assay [8] was “inactive” in each case. Besides, the compound was classed as inactive in assay [6], in assay [7] and in assay [9].

`CCCCCC/C=C/CCCCCCCC(=O)O`: the Potency result in assay [10], in [2], in assay [3], in assay [4], in [5] and in assay [8] was “inactive” each time. The result in assay [6], in assay [7] and in assay [9] was inactive.

Turning to `CC(C)NCC(O)COc1cccc2ccccc12` (stereo not given), the Potency entry in assay [1], in [2], in assay [3], in assay [4] and in assay [8] was “inactive” in each case. In addition, the outcome in assay [6], in assay [7] and in assay [9] was inactive.

For `CC(C)(C)C(=O)C1C(=O)c2ccccc2C1=O`, the Potency result in [10], in assay [2], in assay [4] and in [8] was “inactive” in each case. For the same compound, the Potency in [3] is 17.1 µM (active) and 7.7 µM (active); in assay [5] it was 10.8 µM (active) and 6.11 µM (active). Besides, the outcome in assay [6], in [7] and in assay [9] was inactive.

As to `CCCCC(CC)COC(C)=O` (stereo not given), the Potency result in assay [10], in assay [3], in assay [4], in [5] and in assay [8] was “inactive” in each case. Moreover, the compound was called inactive in [6] and in assay [7].

As for `Oc1ccc2ccccc2c1N=Nc1ccccc1`, the Potency entry in assay [10], in assay [2] and in [8] was “inactive” each time. Further, the Potency in [3] was 30.6 µM (active) and 48.6 µM (active); in [4], 27.3 µM (active); in assay [5], 3.06 µM (active) and 6.11 µM (active). The compound was classed as inactive in assay [6] and in assay [7].

Consider `CCc1ccccc1O`, for which the Potency entry in assay [10], in assay [2], in [3], in assay [4], in assay [5] and in assay [8] was “inactive” each time. The outcome in assay [6], in [7] and in assay [9] was inactive.

On to `CCOC(=O)C1OC1c1ccccc1` (stereo not given), for which the Potency result in assay [2], in assay [3], in assay [4], in [5] and in [8] was “inactive” throughout. For the same compound, the compound was classed as inactive in [6], in assay [7] and in [9].

As to `OC1CCCC1`, the Potency result in assay [10], in assay [2], in [3], in assay [4], in assay [5] and in [8] was “inactive” in each case. The outcome in assay [6] and in [7] was inactive.

As for `C=C1CC[C@H](O)CC1=C/C=C1\CCC[C@]2(C)[C@@H]([C@H](C)/C=C/[C@H](C)C(C)C)CC[C@@H]12`, the Potency entry in assay [10], in [3], in assay [4] and in assay [8] was “inactive” in each case. Also, the Potency was 54 µM (active) and 68.6 µM (active) in assay [2]; “inactive and 60.6 µM (active)” in assay [5]. Moreover, the compound was classed as inactive in [6] and in assay [7].

Turning to `CC1=CC[C@H]2C[C@@H]1C2(C)C`, the Potency entry in [10], in assay [2], in assay [3] and in assay [8] was “inactive” in each case. Moreover, the result in [6] and in [7] was inactive.

On to `CC1COc2ccccc2N1C(=O)C(Cl)Cl` (stereo not given), for which the Potency result in assay [2], in assay [3], in [4] and in assay [8] was “inactive” throughout. Besides, the compound was called inactive in assay [6], in [7] and in assay [9].

For the compound `NCCNCCNCCNCCN`, the Potency result in [10], in assay [2], in [3], in assay [4], in assay [5] and in assay [8] was “inactive” in each case. Besides, the compound was classed as inactive in assay [6], in assay [7] and in assay [9].

Turning to `CN(C)c1cccc(O)c1`, the Potency entry in assay [10], in [2], in assay [3], in [4] and in assay [8] was “inactive” in each case. The Potency in assay [5] is 10.9 µM (active). Further, the outcome in assay [6] and in assay [7] was inactive.

Turning to `O=S(=O)(Oc1ccc(Cl)cc1Cl)c1ccccc1`, the Potency result in assay [10], in assay [3] and in [8] was “inactive” each time. The Potency in [5] was 27.8 µM (active) and 61.1 µM (active). In addition, the outcome in [6] and in assay [7] was inactive.

`CS(=O)(=O)Nc1ccc([N+](=O)[O-])cc1Oc1ccccc1`: the Potency result in assay [1], in [2] and in [8] was “inactive” throughout. Further, the result in [6], in assay [7] and in assay [9] was inactive.
